Test results as given in PubChem BioAssay.
Values without a mark were called inactive. For some of these results: Entries with a potency or affinity are not part of this list. Active and inactive are the calls of the source. Unless noted, the rule behind the calls is not given here.

Experiments:
[1] = antimalarial activity against Dd2 strain (AID 2302;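 active = growth inhibition above 50% at the single 2 µM test dose, taken to imply half-maximal potency below 2 µM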;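 note: 0% = DMSO untreated growth and 100% = chloroquine plus artemisinin killed control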); conditions: P. falciparum Dd2 in RBCs, LDH growth readout, 72 h; at 2 µM; hits give high values
[2] = human hepatoma cell viability loss – ATP luminescence, cytotoxicity control for P. falciparum antimalarial project, primary screen (AID 2303;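 active = inhibition above 50%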;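 note: 0% = DMSO wells and 100% = digitonin-killed cells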); conditions: HepG2 viability, 24-48 h, at 10 µM, hits give high values
[3] = target: L-lactate dehydrogenase (Plasmodium falciparum (isolate CDC / Honduras)) (UniProt Q27743); experiment: PfLDH activity inhibition – cell lysate, 3D7 strain, counter-screen for P. falciparum growth inhibition project (AID 2304);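 note: 0% = vehicle and 100% = reference inhibitor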; conditions: P. falciparum 3D7 crude extract, LDH APAD/NBT absorbance; at 2 µM; hits give high values
[4] = inhibition of 3D7 malaria parasite growth – strain 3D7 (AID 2306);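 note: 0% = DMSO wells and 100% = chloroquine plus artemisinin control wells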; conditions: P. falciparum 3D7 erythrocytic growth, LDH absorbance, 72 h; at 2 µM; hits give high values
[5] = target: Calcium-dependent protein kinase 1 (Plasmodium falciparum (isolate 3D7)) (UniProt P62344); experiment: PfCDPK1 kinase inhibitors, biochemical, TCAMS library (AID 1159585; cut-off not given, nearly all actives have IC50 up to about 0.98 µM;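 note: inhibitors leave more ATP so luminescence rises with inhibition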); conditions: recombinant PfCDPK1, Kinase-Glo ATP depletion luminescence
[6] = target: Plasmodium falciparum protein kinase 6 (PK6, PF3D7_1337100) (UniProt Q8IDW1); experiment: PfPK6 kinase inhibitors, biochemical, TCAMS library (AID 1159586); conditions: recombinant PfPK6, Kinase-Glo ATP depletion luminescence
[7] = target: Protein kinase 7 (PK7), Plasmodium falciparum 3D7 (PF3D7_0213400) (UniProt Q7YTF7); experiment: inhibition of Plasmodium PK7 catalytic activity – biochemical, TCAMS antimalarial set, Kinase-Glo luminescence (AID 1159587); conditions: recombinant PfPK7, Kinase-Glo ATP depletion luminescence
[8] = target: Calcium-dependent protein kinase 4 (Plasmodium falciparum (isolate 3D7)) (UniProt Q8IBS5); experiment: PfCDPK4 kinase inhibitors, biochemical, TCAMS library (AID 1159588; cut-off not given, nearly all actives have IC50 up to about 0.91 µM); conditions: recombinant PfCDPK4, Kinase-Glo ATP depletion luminescence
Chain of Calcium-dependent protein kinase 4 (Plasmodium falciparum (isolate 3D7)) (Q8IBS5 whole entry, looked up): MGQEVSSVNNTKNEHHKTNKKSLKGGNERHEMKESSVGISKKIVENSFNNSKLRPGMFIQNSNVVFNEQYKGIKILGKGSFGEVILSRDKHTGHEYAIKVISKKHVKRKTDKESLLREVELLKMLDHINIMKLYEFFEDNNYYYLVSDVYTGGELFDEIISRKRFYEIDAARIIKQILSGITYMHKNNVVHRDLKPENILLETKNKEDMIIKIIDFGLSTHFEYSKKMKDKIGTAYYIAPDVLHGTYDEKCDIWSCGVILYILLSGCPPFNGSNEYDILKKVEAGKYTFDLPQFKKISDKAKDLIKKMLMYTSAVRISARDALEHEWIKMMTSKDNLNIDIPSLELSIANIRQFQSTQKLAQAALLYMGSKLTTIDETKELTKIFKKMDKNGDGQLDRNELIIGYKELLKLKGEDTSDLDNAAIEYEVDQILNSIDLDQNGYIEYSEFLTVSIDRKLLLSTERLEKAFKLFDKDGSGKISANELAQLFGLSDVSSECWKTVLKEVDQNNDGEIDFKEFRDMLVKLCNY

Chain of Plasmodium falciparum protein kinase 6 (PK6, PF3D7_1337100) (Q8IDW1 1-305): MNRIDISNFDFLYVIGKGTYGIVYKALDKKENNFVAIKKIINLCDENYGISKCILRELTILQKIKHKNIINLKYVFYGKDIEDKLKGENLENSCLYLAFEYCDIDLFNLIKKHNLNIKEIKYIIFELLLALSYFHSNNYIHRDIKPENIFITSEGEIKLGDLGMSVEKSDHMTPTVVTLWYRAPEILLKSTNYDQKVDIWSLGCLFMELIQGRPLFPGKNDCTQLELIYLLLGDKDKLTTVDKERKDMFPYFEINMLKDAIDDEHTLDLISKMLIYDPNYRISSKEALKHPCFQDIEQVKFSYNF
Chain of L-lactate dehydrogenase (Plasmodium falciparum (isolate CDC / Honduras)) (Q27743 whole entry, looked up): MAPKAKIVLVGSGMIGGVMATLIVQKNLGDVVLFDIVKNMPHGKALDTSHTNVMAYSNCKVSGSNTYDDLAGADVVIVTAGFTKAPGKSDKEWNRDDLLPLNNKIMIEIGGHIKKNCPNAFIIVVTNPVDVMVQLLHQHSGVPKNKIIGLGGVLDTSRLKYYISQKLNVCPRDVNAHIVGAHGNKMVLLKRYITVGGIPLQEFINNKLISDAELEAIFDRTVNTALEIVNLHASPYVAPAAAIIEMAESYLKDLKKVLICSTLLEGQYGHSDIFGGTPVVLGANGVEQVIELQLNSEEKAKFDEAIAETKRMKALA
Chain of Protein kinase 7 (PK7), Plasmodium falciparum 3D7 (PF3D7_0213400) (Q7YTF7 1-343): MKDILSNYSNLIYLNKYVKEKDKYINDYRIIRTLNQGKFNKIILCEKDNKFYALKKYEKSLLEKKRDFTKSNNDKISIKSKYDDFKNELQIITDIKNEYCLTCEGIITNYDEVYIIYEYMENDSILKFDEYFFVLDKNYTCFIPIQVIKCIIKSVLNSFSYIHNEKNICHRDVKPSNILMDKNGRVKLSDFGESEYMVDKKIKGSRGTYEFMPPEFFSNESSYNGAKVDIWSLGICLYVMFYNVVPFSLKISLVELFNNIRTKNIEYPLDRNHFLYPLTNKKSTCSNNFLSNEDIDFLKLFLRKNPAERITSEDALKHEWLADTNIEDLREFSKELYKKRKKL
Chain of Calcium-dependent protein kinase 1 (Plasmodium falciparum (isolate 3D7)) (P62344 whole entry, looked up): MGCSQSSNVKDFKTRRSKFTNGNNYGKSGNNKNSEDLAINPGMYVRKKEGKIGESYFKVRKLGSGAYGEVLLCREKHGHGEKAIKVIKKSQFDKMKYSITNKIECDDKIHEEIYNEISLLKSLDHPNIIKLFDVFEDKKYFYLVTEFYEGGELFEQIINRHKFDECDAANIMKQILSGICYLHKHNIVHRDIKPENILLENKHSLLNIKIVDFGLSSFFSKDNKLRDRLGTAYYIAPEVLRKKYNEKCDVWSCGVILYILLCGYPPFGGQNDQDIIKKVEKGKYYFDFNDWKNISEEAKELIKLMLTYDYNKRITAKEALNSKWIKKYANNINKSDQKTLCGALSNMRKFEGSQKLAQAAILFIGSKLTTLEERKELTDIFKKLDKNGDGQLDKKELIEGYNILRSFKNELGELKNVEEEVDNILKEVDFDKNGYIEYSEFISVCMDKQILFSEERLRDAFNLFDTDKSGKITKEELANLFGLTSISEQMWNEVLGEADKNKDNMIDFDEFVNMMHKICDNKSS

| SMILES | growth inhibition [1] | inhibition [2] | inhibition [3] [%] | growth inhibition [4] | outcome [5] | outcome [6] | outcome [7] | outcome [8] |
| --- | --- | --- | --- | --- | --- | --- | --- | --- |
| CCN(CC)CCN(Cc1ccc(-c2ccc(C(F)(F)F)cc2)cc1)C(=O)Cn1nc(-c2ccc(C(F)(F)F)cc2)ccc1=O | 83% (active) | 44% | -2 | 100% (active) | inactive | inactive | inactive | inactive |
| O=C(Nc1ccc(-c2ccccc2)cc1)Nc1cccc(Cn2nc(Cl)c(N3CCCNCC3)cc2=O)c1 | 37% | 13% | -2 | 101% (active) | inactive | inactive | inactive | inactive |
| COc1ccc(NC(=O)/C=C/c2ccccc2Cl)cc1OCCN1CCC(NC2CC2)CC1 | 66% (active) | 23% | 3 | 101% (active) | inactive | inactive | inactive | inactive |
| O=C(NCCCCCCNCc1ccc(-c2ccccc2)cc1)Nc1ccc(Cl)c(Cl)c1 | 2% | 14% | -1 | 90% (active) | inactive | inactive | inactive | inactive |
| COC(=O)c1cccc(NC(=O)NC2CCN(c3ccnc(Nc4ccc(OC)cc4)n3)C2)c1 (stereo not drawn) | 65% (active) | 1% | -3 | 99% (active) | inactive | inactive | inactive | inactive |
| CCOC(=O)c1cnc2c(C(F)(F)F)cccc2c1Nc1ccc(O)cc1 | 67% (active) | -7% | 2 | 96% (active) | inactive | inactive | inactive | inactive |
| CC[C@H](C)CNC(=O)c1ccnc(-c2ccc(CNC3Cc4ccccc4C3)cc2)c1 | 87% (active) | 18% | -3 | 102% (active) | inactive | inactive | inactive | inactive |
| CCCc1ccc(NC(=O)c2ccc(CN3CCCN(Cc4ccc(OC)cc4)CC3)cc2)cc1 | -4% | 47% | 0 | 81% (active) | inactive | inactive | inactive | inactive |
| NC1=NCN(OCc2ccc(Cl)c(Cl)c2)C(N)=N1 | 4% | 14% | -3 | 95% (active) | inactive | inactive | inactive | inactive |
| COc1ccc(-c2ccc(NC(=O)c3cccc(Cl)c3)cc2)cc1CN1CCCC1 | 84% (active) | 35% | 4 | 100% (active) | inactive | inactive | inactive | inactive |
| O=C(/C=C/c1ccc(-c2nc3ccc(Cl)cc3[nH]2)cc1)NCc1cccc(F)c1 | 68% (active) | 1% | 2 | 99% (active) | inactive | inactive | inactive | inactive |
| c1cncc(CN2CCCN(c3ccc4c(c3)CCN(Cc3ccc(-c5ncc[nH]5)cc3)CC4)CC2)c1 | 33% | 7% | 2 | 99% (active) | inactive | inactive | inactive | inactive |
| Cc1ccc(C)c(NC(=O)Nc2ccc(Nc3nc(C)cc(N4CCOCC4)n3)cc2)c1 | 48% | 88% (active) | 0 | 98% (active) | inactive | inactive | inactive | inactive |
| O=C(CCCCCNC(=O)c1ccc(O)c(-c2ccc(Cl)c(Cl)c2)c1)NCCN1CCOCC1 | 0% | -7% | -3 | 95% (active) | inactive | inactive | inactive | inactive |
| CC1(C)N=C(N)N=C(N)N1OCc1ccc2ccccc2c1CON1C(N)=NC(N)=NC1(C)C | 12% | 8% | 1 | 96% (active) | inactive | inactive | inactive | inactive |
| CN(C)CCC=C1c2ccccc2Sc2c(O)cc(Cl)cc21 | 80% (active) | 8% | -9 | 100% (active) | inactive | inactive | inactive | inactive |
| Fc1cc(Cl)ccc1Nc1ccnc2cc(-c3scnc3CNCCN3CCOCC3)ccc12 | 84% (active) | -7% | -2 | 99% (active) | inactive | inactive | inactive | inactive |
| CC(CON1C(N)=NC(N)=NC1(C)C)c1ccc(Cl)cc1Cl (stereo not drawn) | 95% (active) | 64% (active) | 0 | 97% (active) | inactive | inactive | inactive | inactive |
| CCOC(=O)N1CCN(CCCNc2c3ccc(Cl)cc3nc3ccc(OC)cc23)CC1 | 100% (active) | 52% (active) | 3 | 101% (active) | inactive | inactive | inactive | inactive |
| COc1ccc(NC(=O)c2cccc(Br)c2)cc1N1CCN(CCCCCCCN2CCN(c3cc(NC(=O)c4cccc(Br)c4)ccc3OC)CC2)CC1 | 93% (active) | 97% (active) | 0 | 99% (active) | inactive | inactive | inactive | inactive |
| Cc1cccc2[nH]c(-c3ccc(-c4ccc(NC(=O)Nc5ccc(Cl)c(Cl)c5)cc4)cc3)nc12 | 100% (active) | 37% | 0 | 101% (active) | inactive | inactive | inactive | inactive |

| SMILES | growth inhibition [1] | inhibition [2] | inhibition [3] [%] | growth inhibition [4] | outcome [5] | outcome [6] | outcome [7] | outcome [8] |
| --- | --- | --- | --- | --- | --- | --- | --- | --- |
| CN1CCN(c2ccnc3ccc(NC(=O)Nc4cccc5ccccc45)cc23)CC1 | 96% (active) | -3% | 1 | 101% (active) | inactive | inactive | inactive | inactive |
| CC(=O)Nc1ccc(CN2CCC(NC(=O)c3cc(-c4ccc(N(C)C)cc4)cs3)C2)cc1 (stereo not drawn) | 1% | 15% | 5 | 83% (active) | inactive | inactive | inactive | inactive |
| Cc1cc(CN2CCCC(OC(c3ccc(F)cc3)c3ccc(F)cc3)C2)ccc1O (stereo not drawn) | 82% (active) | 28% | 3 | 89% (active) | inactive | inactive | inactive | inactive |
| CN(C)CCCOc1ccc(CNCC(C)(C)c2nc(-c3ccc(Cl)c(O)c3)c(-c3ccncc3)[nH]2)cc1 | 58% (active) | 64% (active) | -2 | 102% (active) | inactive | inactive | inactive | inactive |
| Nc1c2ccccc2nc2cc(C(F)(F)F)ccc12 | 49% | 8% | 1 | 101% (active) | inactive | inactive | inactive | inactive |
| CCc1nc(N)nc(N)c1-c1ccc(C(C)(C)C)cc1 | -5% | 27% | -7 | 94% (active) | inactive | inactive | inactive | inactive |
| COc1ccc2nccc([C@@H](O)CN3CCC(NCCOc4ccc(F)cc4[N+](=O)[O-])CC3)c2c1 | 92% (active) | 8% | -1 | 99% (active) | inactive | inactive | inactive | inactive |
| COCCCNC(=O)c1ccc(O)c(-c2cc(Cl)cc(Cl)c2)c1 | 34% | 22% | -7 | 94% (active) | inactive | inactive | inactive | inactive |
| Nc1ncnc2cc(-c3cccc(NC(=O)Nc4ccccc4)c3)sc12 | 33% | 4% | 9 | 94% (active) | inactive | inactive | inactive | inactive |
| CN(C)CC1CCCN1Cc1ccccc1-c1cnn(C)c(=O)c1Oc1ccc(F)cc1 (stereo not drawn) | 19% | 29% | 2 | 91% (active) | inactive | inactive | inactive | inactive |
| NC(=O)C1CCN(Cc2ccc(-c3ccc(-c4nc5ccc(C(F)(F)F)cc5[nH]4)s3)cc2)CC1 | 91% (active) | 22% | -5 | 99% (active) | inactive | inactive | inactive | inactive |
| CN(Cc1ccccc1)C1CCCN(c2cc(NC(=O)c3cccs3)ccn2)C1 (stereo not drawn) | 90% (active) | 2% | -1 | 88% (active) | inactive | inactive | inactive | inactive |
| CN1CCN(C(C(=O)NCc2cc(Cl)cc(Cl)c2)c2ccc(NC(=O)Nc3ccccc3)cc2)CC1 (stereo not drawn) | 43% | 23% | -5 | 98% (active) | inactive | inactive | inactive | inactive |
| O=C(NC1CC1)c1ccc(N2CCC(c3ccccc3)CC2)nc1 | 92% (active) | 16% | 1 | 93% (active) | inactive | inactive | inactive | inactive |
| CC(C)CCNc1nc(NCCCc2ccccc2)c2cc(O)ccc2n1 | 95% (active) | 14% | -1 | 101% (active) | inactive | inactive | inactive | inactive |
| Cc1cc(NC(=O)NCCN2CCC(NS(=O)(=O)c3ccc(C(F)(F)F)cc3)C2)c2ccccc2n1 (stereo not drawn) | 39% | 15% | -3 | 96% (active) | inactive | inactive | inactive | inactive |
| CC(C)(C)c1ccccc1OC(=O)c1ccccc1 | 2% | -4% | 0 | 95% (active) | inactive | inactive | inactive | inactive |
| Cc1noc(C)c1-c1cccc(CNCc2ccc(-c3ccc(-c4nc5ccc(C(F)(F)F)cc5[nH]4)cc3)cc2)c1 | 97% (active) | 35% | 2 | 102% (active) | inactive | inactive | inactive | inactive |
| C[C@@H]1CN(CCCn2c3ccccc3c3ccc(C(=O)CCCN(C)C)cc32)C[C@H](C)N1 | 6% | 26% | 3 | 100% (active) | inactive | inactive | inactive | inactive |
| Cc1[nH]c(C)c(-c2ccc(Oc3cccc(Cl)c3)cc2)c(=O)c1Br | 97% (active) | 46% | 3 | 98% (active) | inactive | inactive | inactive | inactive |
